Compound activity: PubChem BioAssay, several laboratories
A selection: hits, their analogues and other compounds. The true share with any hit is near 1.2%.
PrP UTR inh – suppresses PrP 5' UTR mRNA reporter expression. inhibition, % (concentration not given with the values). actives 0.35% (n = 340,000). cell-based PrP 5' UTR mRNA reporter, plate reader; in the data active means inhibition above about 52%; further: 0 = median of the neutral control wells
BJeLR lethal – BJeLR cell viability loss; actives 0.17% (n = 300,000); inhibition, % (no concentration beside the values); BJeLR (HRASV12) viability, CellTiter-Glo ATP luminescence, 48 h; AID 1554; in the data active means inhibition above about 50%
PrPC surface inh – cell surface PrPC inhibition, primary TR-FRET screen. TR-FRET read-out. inhibition, % at 13.8 µM. actives 0.43% (n = 370,000). AID 720596; in the data active means inhibition above about 24%; further: 0% = median of the test wells and 100% = reference compound wells
PriA SSB inh – blocks PriA binding to SSB C-terminal tail; AlphaScreen SSBct-PriA binding, biotinylated peptide; inhibition, % at 33 µM; actives 0.6% (n = 430,000); in the data active means inhibition mostly above about 37%, no sharp cut-off; inactive means mostly below about 20%;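 further: plate controls were negative control peptide for no effect and reference peptide for full effect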
3CLpro inhibitor – SARS-CoV 3CLpro protease inhibition; recombinant SARS-CoV 3CLpro, quenched FRET peptide cleavage; actives 0.14% (n = 290,000); inhibition, % at 6 µM; AID 1706; P0C6X7; in the data active means inhibition above about 12%
PrPC TRFRET cf – cell surface PrPC inhibition, TR-FRET confirmation | AID 743200 | actives 65% (n = 1,500) | inhibition, % at 13.8 µM | cell surface PrPC level | shares compounds with PrPC surface inh; in the data active means inhibition above about 25%
LD9 tox – counter-screen for PrPc inhibitors: cytotoxicity in LD9 cells; inhibition, % at 13.8 µM; AID 743201; luminescence viability; shares compounds with PrPC surface inh; actives 29% (n = 1,500); in the data active means inhibition above about 9.5%
* hit, by the source's call; / = no result shown.

SMILES | PrP UTR inh | BJeLR lethal | PrPC surface inh | PriA SSB inh | 3CLpro inhibitor | PrPC TRFRET cf | LD9 tox
NS(=O)(=O)c1ccc(CCNC(=O)CCCn2nc(-c3cccs3)ccc2=O)cc1 | / | / | / | -9.0 | / | / | /
COc1ccc(N2CCN(CCCNC(=O)C3CCC(CNc4nc(=S)[nH]c5ccccc45)CC3)CC2)cc1 (stereo not given) | 0.9 | 0.1 | 32.8* | 0.0 | 0.1 | 27.7* | 13.9*
CCCOc1ccc(S(=O)(=O)Nc2ncccc2C)c2ccccc12 | / | / | / | 4.0 | / | / | /
CN(C)c1ccc(-[n+]2c(-c3ccccc3)cc(-c3ccccc3)cc2-c2ccccc2)cc1 | 27.5 | 56.5* | 30.8* | 46.3 | 1.6 | 41.1* | 47.2*
Cc1nc2ncccn2c1-c1csc(Nc2ccccc2)n1 | 0.7 | 11.5 | -6.9 | 7.3 | -5.2 | / | /
CCC(=O)N1CCN(c2ccc(NC(=O)c3ccc([N+](=O)[O-])o3)cc2Cl)CC1 | -65.0 | 10.9 | 38.5* | -0.9 | 1.7 | 21.2 | 96.7*
N#Cc1c(SC(C(=O)O)c2ccccc2)nc2c(c1-c1cccs1)CCCC2 (stereo not given) | -7.0 | -1.6 | 52.1* | 5.2 | 3.8 | 52.2* | -8.9
Cn1nc2cc(Br)ccc2c1C(=O)N1CCC(n2ccnn2)CC1 | / | / | / | -1.0 | / | / | /
CCC(C)NC(=O)c1cccc(OCc2c(C)noc2C)c1 (stereo not given) | -11.1 | 0.8 | -1.4 | -1.1 | 5.0 | / | /
COc1ccccc1N(CC(=O)NC1CC2CCC1C2)S(=O)(=O)c1ccc(C)cc1 (stereo not given) | -6.2 | -0.7 | 55.2* | 1.7 | 4.4 | 9.7 | -4.8
O=C(Nc1ccc(Cl)c(C(F)(F)F)c1)c1ccncc1 | -5.2 | 12.0 | 14.9 | -4.8 | -0.9 | / | /
CCC1CCCCN1S(=O)(=O)c1ccc(NC(=O)c2nc(S(C)(=O)=O)ncc2Cl)cc1 (stereo not given) | -11.5 | -6.7 | 79.0* | 1.0 | 3.6 | 83.3* | 96.9*
CC(=O)Nc1ccc(NC(=O)c2nc(S(=O)(=O)Cc3ccccc3)ncc2Cl)cc1 | -14.8 | 9.8 | 65.1* | -13.1 | -3.5 | -5.3 | 78.2*
Cc1cc(Br)cn2c(Cc3ccccc3)c(-c3ccco3)nc12 | / | / | 35.5* | / | / | 50.3* | -2.8
CCCc1c(-c2cccc(F)c2)ncn1Cc1ccccc1OC | / | / | 17.2 | / | / | / | /
Clc1cccc(CNc2nc(-c3ccccn3)nnc2-c2ccccc2)c1 | / | / | 28.6* | / | / | 36.8* | 43.0*
COc1cccc2sc(Nc3nnc(-c4ccc(Cl)cc4)o3)nc12 | / | / | / | -23.0 | / | / | /
NS(=O)(=O)c1c(Sc2ccccc2C(=O)O)ccc2ccccc12 | -11.7 | -4.3 | 34.1* | -0.7 | 2.2 | 52.5* | -5.2
COC(=O)[C@H](CC1(c2cn(S(=O)(=O)CC[Si](C)(C)C)c3ccccc23)C(=O)Nc2ccccc21)NC(=O)OC(C)(C)C (stereo not given in full) | / | / | 46.7* | / | / | 59.0* | -1.3
CC(C)CN(C(=O)c1ccco1)c1nc2ccccc2s1 | -16.8 | -19.9 | -1.4 | -23.2 | 2.2 | / | /
O=C(COc1ccccc1)Nc1nnc(S(=O)(=O)N2CCCC2)s1 | -79.9 | 3.6 | -0.8 | 6.0 | 2.0 | / | /
Cc1ccc(Cc2c(-c3ccco3)nc3ccc(Br)cn23)cc1 | / | / | 33.7* | / | / | 57.4* | -5.4
CCCCn1c(NC(=O)c2ccccc2Cl)c(C#N)c2nc3ccccc3nc21 | -21.8 | 5.8 | 3.2 | 36.2 | 3.5 | / | /
Cc1cc2cc(CNC(=O)C3CCCC3)ccc2n1C | -30.9 | 1.4 | 44.3* | 1.3 | / | 4.7 | -2.9
NS(=O)(=O)c1ccc(NC(=O)CSc2nc3ccccc3c(=O)n2-c2ccc(Br)cc2)cc1 | / | / | 33.6* | / | / | 20.2 | -1.5
SMILES | PrP UTR inh | BJeLR lethal | PrPC surface inh | PriA SSB inh | 3CLpro inhibitor | PrPC TRFRET cf | LD9 tox
O=C(O)CSc1ccnc2cc(Cl)ccc12 | -0.5 | 5.8 | 47.2* | -3.3 | -2.6 | 90.3* | 3.9
CC(CCC(C)C)=NNC(=O)COc1ccccc1-c1ccccc1 | / | / | / | -4.7 | / | / | /
NC(=O)NC(=O)CC1S/C(=N/N=C2\CSC(=O)N2)NC1=O (stereo not given) | -6.0 | 2.7 | -8.8 | / | -2.0 | / | /
CCC(Sc1ccc2nnc(-c3ccc(F)cc3)n2n1)C(=O)O (stereo not given) | -15.6 | 10.9 | 38.0* | -4.3 | 2.8 | 57.7* | -7.6
Cc1ccc2c(c1)c1c(n2CC(O)CNC(C)(C)C)CCCC1 (stereo not given) | -0.2 | / | 0.6 | 20.3 | -2.1 | / | /
CCOC(=O)C1CCN(c2c([N+](=O)[O-])c(C(Cl)Cl)nn2-c2ccccc2)CC1 | -5.5 | 4.5 | -3.1 | 13.8 | 0.7 | / | /
CC(C)(C)c1ccc(C(=O)Nc2ccc(Cl)cc2)cc1 | -147.0 | 3.0 | -2.1 | -6.7 | 1.5 | / | /
CC(C)N1CCc2c(sc(NC(=O)c3ccc([N+](=O)[O-])o3)c2C(N)=O)C1 | 95.4* | 4.7 | 48.6* | / | -1.8 | 62.5* | 54.3*
O=C1CCCN1C(=O)CSc1ccc2ccccc2n1 | -21.1 | / | 41.4* | 9.1 | / | 52.2* | 0.6
Cc1nnsc1C(=O)NC(C)Cc1ccoc1 (stereo not given) | / | / | / | 8.0 | / | / | /
Cn1nc(-c2ccc(F)cc2)cc1C(=O)NCCn1nc(-c2ccccn2)n(C)c1=O | / | / | / | -9.0 | / | / | /
CCOC(=O)CSc1nc(CC)nc2ccccc12 | -53.9 | -1.4 | 106.5* | -4.4 | -1.4 | 120.5* | -7.6
CC1CCCC(C)N1C(=O)CSc1nnc(COc2ccccc2)n1-c1ccccc1 (stereo not given) | -24.0 | -2.5 | 37.1* | 4.8 | 3.5 | 34.3* | -3.9
COc1cnc(-c2ccccn2)nc1Oc1ccccc1Cl | -4.4 | -4.0 | 2.6 | 1.8 | 3.5 | / | /
O=C(NCCCN1CCN(c2ccccc2)CC1)c1ccc(Br)o1 | / | / | / | -5.0 | / | / | /
COc1cc(-c2nc3ccc(C)cn3c2NCc2ccccc2)ccc1SC1CCCCC1 | -4.5 | 1.0 | 25.4* | 20.4 | / | 14.5 | 11.3*
Cc1cc(NCCc2ccccc2)c2ccccc2n1 | / | / | / | 7.0 | / | / | /
CC(C)(C)C(=O)NNC(=O)COc1ccc2ccccc2c1Br | 3.8 | -0.8 | 72.3* | -9.4 | 6.9 | 70.9* | -4.2
CC(=O)N(Cc1c(C#N)c2ccccc2n1C)c1ccccc1 | -5.9 | -7.0 | 6.6 | -13.6 | -2.0 | / | /
Cc1cc(-c2cccc(Br)c2)c(C#N)c(N)n1 | -2.0 | / | 43.5* | -17.4 | -1.0 | 42.5* | 1.4
O=C(NCc1cccnc1)c1c(O)c2cccc3c2n(c1=O)CCC3 | 1.0 | 6.7 | 31.9* | -11.5 | -1.1 | 38.7* | -6.9
Cc1nc2ccccc2c(=O)n1-c1ccc(NS(=O)(=O)c2ccc3c(c2)CCCC3)cc1 | / | / | / | 9.0 | / | / | /
CCc1cnc2c(c1OC)c(=O)[nH]c(=O)n2C | / | / | / | 0.0 | / | / | /
CC[C@H](CO)Nc1nc(Nc2cccc(Cl)c2)c2ncn(C(C)C)c2n1 | 2.5 | -2.6 | 24.7* | -19.6 | / | 19.8 | 11.3*
COc1ccc(Oc2cnn(-c3ccccc3)c(=O)c2Br)cc1 | -15.5 | -1.5 | 26.6* | -8.2 | 0.5 | 35.5* | -5.2
CN(C)S(=O)(=O)c1cccc(NC(=O)CSc2ncnc3ccccc23)c1 | 4.1 | 8.3 | 51.4* | -10.7 | -1.1 | 77.1* | -4.0
COc1cc(/C=N/O)ccc1OCc1ccc(Cl)cc1 | / | -8.4 | 12.3 | / | 1.2 | / | /
COc1ccccc1C(=O)Nc1ccsc1-c1nc(C2CC2)no1 | / | / | / | -11.0 | / | / | /
